For some of these results: Entries with a potency or affinity are not part of this list. Active and inactive are the calls of the source. Starred links: 1 amine or outer side, 2 acyl side, 3 side chain; linkers in the order of their positions; H or OH if unused. Positions of bridges follow the written chain, without caps; N, C: chain ends. Non-standard residues stand in square brackets, D forms with d. Residues, ends and D or L forms follow the SMILES beside them. ξ: configuration not given here. *: point of attachment. ΔAla(3-NHCONH2) = NC(=O)NC=C(N)C(=O)O; X1 = NC1=NCCC(C(N[*:1])C(=O)[*:2])N1; ξβ3hOrn = NCCCC(N)CC(=O)*; Dap = NC[CH](N)C(=O)O
Experiments:
[1] = Ebola virus entry reporter assay, green channel fluorescence
[2] = Ebola virus entry cell assay, ratio channel

SMILES	outcome [1]	outcome [2]	AC50 [2]
CCCCNc1ccc(C(=O)OCCOCCOCCOCCOCCOCCOCCOCCOCCOC)cc1	inactive	inactive	–
CO/N=C(\C(=O)N[C@@H]1C(=O)N2C(C(=O)O)=C(CSc3nc(=O)c(O)nn3C)CS[C@H]12)c1csc(N)n1	inactive	inactive	–
Nc1nc(N)c2nc(-c3ccccc3)c(N)nc2n1	inactive	inactive	–
O=C(O)CCCc1ccccc1	inactive	inactive	–
CN(C)CCC[C@@]1(c2ccc(F)cc2)OCc2cc(C#N)ccc21	inactive	inactive	–
CC(=O)Nc1nnc(S(N)(=O)=O)s1	inactive	inactive	–
COc1cc2nc(N3CCN(C(=O)C4CCCO4)CC3)nc(N)c2cc1OC (configuration not stated)	inactive	inactive	–
O=NN(CCCl)C(=O)NC1CCCCC1	inactive	inactive	–
CCCCN1C[C@H](O)[C@@H](O)[C@H](O)[C@H]1CO	inactive	inactive	–
O=C1[C@H](CC[C@H](O)c2ccc(F)cc2)[C@@H](c2ccc(O)cc2)N1c1ccc(F)cc1	inactive	inactive	–
Cc1c(O)cccc1C(=O)N[C@@H](CSc1ccccc1)[C@H](O)CN1C[C@H]2CCCC[C@H]2C[C@H]1C(=O)NC(C)(C)C	inactive	inactive	–
COC1=CC(=O)C[C@@H](C)[C@]12Oc1c(Cl)c(OC)cc(OC)c1C2=O	inactive	inactive	–
CCCC(CCC)C(=O)O	inactive	inactive	–
COc1cc2c(cc1OC)C(=O)C(CC1CCN(Cc3ccccc3)CC1)C2 (configuration not stated)	inactive	inactive	–
Cc1ccsc1C(=CCCN1CCC[C@@H](C(=O)O)C1)c1sccc1C	inactive	inactive	–
C[C@@H](O)[C@H]1C(=O)N2C(C(=O)O)=C(S[C@@H]3CN[C@H](CNS(N)(=O)=O)C3)[C@H](C)[C@H]12	inactive	inactive	–
CC(C)c1c(C(=O)Nc2ccccc2)c(-c2ccccc2)c(-c2ccc(F)cc2)n1CC[C@@H](O)C[C@@H](O)CC(=O)O	inactive	inactive	–
O=C(O)c1ccc(-n2nc(-c3ccccc3O)nc2-c2ccccc2O)cc1	inactive	inactive	–
CCN(CC)CCOC(=O)C1(C2CCCCC2)CCCCC1	inactive	–	15.8 µM (active)
O=C(O)c1cn(C2CC2)c2cc(N3CCNCC3)c(F)cc2c1=O	inactive	inactive	–
CN1CCc2cccc3c2[C@H]1Cc1ccc(O)c(O)c1-3	inactive	inactive	–
CC(C)n1c(/C=C/[C@@H](O)C[C@@H](O)CC(=O)O)c(-c2ccc(F)cc2)c2ccccc21	inactive	inactive	–

SMILES	outcome [1]	outcome [2]	AC50 [2]
C[C@@H](O)[C@H]1C(=O)N2C(C(=O)O)=C(S[C@@H]3CN[C@H](C(=O)N(C)C)C3)[C@H](C)[C@H]12	inactive	inactive	–
CC(C)Nc1cccnc1N1CCN(C(=O)c2cc3cc(NS(C)(=O)=O)ccc3[nH]2)CC1	inactive	inactive	–
O=C(c1ccccc1)c1ccc2n1CCC2C(=O)O (configuration not stated)	inactive	inactive	–
NC1[C@H]2CN(c3nc4c(cc3F)c(=O)c(C(=O)O)cn4-c3ccc(F)cc3F)C[C@@H]12 (some centres not stated)	inactive	inactive	–
CNC1(C)C2CCC(C2)C1(C)C (configuration not stated)	inactive	inactive	–
CCCCS(=O)(=O)N[C@@H](Cc1ccc(OCCCCC2CCNCC2)cc1)C(=O)O	inactive	inactive	–
CC1=C(C(=O)O)N2C(=O)[C@@H](NC(=O)[C@H](N)c3ccc(O)cc3)[C@H]2SC1	inactive	inactive	–
Nc1ccc(O)c(C(=O)O)c1	inactive	inactive	–
O=C1NC(=O)C(c2ccccc2)(c2ccccc2)N1	inactive	inactive	–
NC12CC3CC(CC(C3)C1)C2	inactive	inactive	–
O=C(O)CCNC(=O)c1ccc(N=Nc2ccc(O)c(C(=O)O)c2)cc1	inactive	inactive	–
NC(=O)c1cn(Cc2c(F)cccc2F)nn1	inactive	inactive	–
CN(N=O)C(=O)N[C@@H]1[C@@H](O)[C@H](O)[C@@H](CO)O[C@@H]1O	inactive	inactive	–
Cc1ccc(-n2[nH]c(C)c(N=Nc3cccc(-c4cccc(C(=O)O)c4)c3O)c2=O)cc1C	inactive	inactive	–
C1N2CN3CN1CN(C2)C3	inactive	inactive	–
Cn1cnc([N+](=O)[O-])c1Sc1ncnc2nc[nH]c12	inactive	inactive	–
C[C@@H]1C[C@H]2[C@@H]3CCC4=CC(=O)C=C[C@]4(C)[C@@]3(F)[C@@H](O)C[C@]2(C)[C@@]1(O)C(=O)CO	inactive	inactive	–
O=C1NC(c2ccccc2)(c2ccccc2)C(=O)N1COP(=O)(O)O	inactive	inactive	–
CC1=C(C(=O)O)N2C(=O)[C@@H](NC(=O)[C@H](N)c3ccccc3)[C@H]2SC1	inactive	inactive	–
Cc1ccc(S(=O)(=O)NC(=O)NN2CC3CCCC3C2)cc1 (configuration not stated)	inactive	inactive	–
CC(C)(C)NC(=O)[C@@H]1CN(Cc2cccnc2)CCN1C[C@@H](O)C[C@@H](Cc1ccccc1)C(=O)N[C@H]1c2ccccc2C[C@H]1O	inactive	inactive	–
Cc1onc(-c2c(Cl)cccc2Cl)c1C(=O)N[C@@H]1C(=O)N2[C@@H]1SC(C)(C)[C@@H]2C(=O)O	inactive	inactive	–

SMILES	outcome [1]	outcome [2]	AC50 [2]
CCCNC(=O)NS(=O)(=O)c1ccc(Cl)cc1	inactive	inactive	–
Cn1c(=O)c2c(ncn2CC(O)CO)n(C)c1=O (configuration not stated)	inactive	inactive	–
CCOc1ccccc1OCCN[C@H](C)Cc1ccc(OC)c(S(N)(=O)=O)c1	inactive	inactive	–
CO[C@H]1C=CO[C@@]2(C)Oc3c(C)c(O)c4c(O)c(c(/C=N/N5CCN(C)CC5)c(O)c4c3C2=O)NC(=O)/C(C)=C\C=C[C@H](C)[C@H](O)[C@@H](C)[C@@H](O)[C@@H](C)[C@H](OC(C)=O)[C@@H]1C	inactive	inactive	–
Cc1ccccc1C(=O)Nc1ccc(C(=O)N2CCCC(O)c3cc(Cl)ccc32)c(C)c1 (configuration not stated)	inactive	inactive	–
COC(=O)[C@H]1[C@H]2C[C@@H]3c4[nH]c5cc(OC)ccc5c4CCN3C[C@H]2C[C@@H](OC(=O)c2cc(OC)c(OC)c(OC)c2)[C@@H]1OC	inactive	inactive	–
CCCCc1nc(Cl)c(CO)n1Cc1ccc(-c2ccccc2-c2nn[nH]n2)cc1	inactive	inactive	–
CNCCc1ccccn1	inactive	inactive	–
CCCCNC(=O)NS(=O)(=O)c1ccc(C)cc1	inactive	inactive	–
CC(COc1ccccc1)N(CCCl)Cc1ccccc1 (configuration not stated)	inactive	inactive	–
Nc1cc(-c2ccncc2)c[nH]c1=O	inactive	inactive	–
N[C@@H](C(=O)N[C@@H]1C(=O)N2C(C(=O)O)=C(Cl)CS[C@H]12)c1ccccc1	inactive	inactive	–
NCCCC(N)CC(=O)NCC1NC(=O)C(CO)NC(=O)C(N)CNC(=O)C(C2CCN=C(N)N2)NC(=O)C(=CNC(N)=O)NC1=O (stereo not drawn) (H-[Dap]S[Dap](ξβ3hOrn)[ΔAla(3-NHCONH2)][X1]; lactam 1-C; configuration not given here)	inactive	inactive	–
CN1CCN(C(c2ccccc2)c2ccccc2)CC1	inactive	inactive	–
COc1cc2ncnc(Nc3ccc(F)c(Cl)c3)c2cc1OCCCN1CCOCC1	inactive	–	15.8 µM (active)
NC(=O)OCC(COC(N)=O)c1ccccc1	inactive	inactive	–
Cc1ccc(C)c(OCCCC(C)(C)C(=O)O)c1	inactive	inactive	–
CNS(=O)(=O)Cc1ccc2[nH]cc(CCN(C)C)c2c1	inactive	inactive	–
CC(=O)N[C@@H](CS)C(=O)O	inactive	inactive	–
C=C[C@H]1CN2CC[C@H]1C[C@@H]2[C@@H](O)c1ccnc2ccc(OC)cc12	inactive	inactive	–
C[C@H]1[C@H](NC(=O)/C(=N/OC(C)(C)C(=O)O)c2csc(N)n2)C(=O)N1S(=O)(=O)O (stereo in doubt)	inactive	inactive	–
O=NN(CCCl)C(=O)NCCCl	inactive	inactive	–

SMILES	outcome [1]	outcome [2]	AC50 [2]
O=C1CCC(N2C(=O)c3ccccc3C2=O)C(=O)N1 (configuration not stated)	inactive	inactive	–
CN(C)CCOC(c1ccc(Cl)cc1)c1ccccn1 (configuration not stated)	inactive	inactive	–
CC(C)(C(=O)O)c1ccc(C(O)CCCN2CCC(C(O)(c3ccccc3)c3ccccc3)CC2)cc1 (configuration not stated)	inactive	inactive	–
Oc1ccc(C2CNCCc3c2cc(O)c(O)c3Cl)cc1 (configuration not stated)	inactive	inactive	–
CC[N+](C)(C)c1cccc(O)c1	inactive	inactive	–
CN1CCC(=C2c3ccccc3C=Cc3ccccc32)CC1	inactive	–	14.1 µM (active)
Cc1c(OCC(F)(F)F)ccnc1CS(=O)c1nc2ccccc2[nH]1 (configuration not stated)	inactive	inactive	–
Cc1cn[nH]c1	inactive	inactive	–
CC(C)OC(=O)C(C)(C)Oc1ccc(C(=O)c2ccc(Cl)cc2)cc1	inactive	inactive	–
CC(C)[N+](C)(CCOC(=O)C1c2ccccc2Oc2ccccc21)C(C)C	inactive	inactive	–
OCCOCCN1CCN(C(c2ccccc2)c2ccc(Cl)cc2)CC1 (configuration not stated)	inactive	inactive	–
CC1(C)NC(=O)N(c2ccc([N+](=O)[O-])c(C(F)(F)F)c2)C1=O	inactive	inactive	–
CCN(CC)CCNC(=O)c1cc(Cl)c(N)cc1OC	inactive	inactive	–
CCc1ccc(CCOc2ccc(CC3SC(=O)NC3=O)cc2)nc1 (configuration not stated)	inactive	inactive	–
O=C(OC1C[C@H]2CC[C@@H](C1)[N+]21CCCC1)C(O)(c1ccccc1)c1ccccc1 (some centres not stated)	inactive	inactive	–
Cn1cc[nH]c1=S	inactive	inactive	–
C#C[C@]1(O)CC[C@H]2[C@@H]3CCC4=Cc5oncc5C[C@]4(C)[C@H]3CC[C@@]21C	inactive	–	25.1 µM (active)
COC(=O)C1=C(C)NC(C)=C(C(=O)OCCN(C)Cc2ccccc2)C1c1cccc([N+](=O)[O-])c1 (configuration not stated)	inactive	–	28.2 µM (active)
Cc1nc(-c2ccc(OCC(C)C)c(C#N)c2)sc1C(=O)O	inactive	inactive	–
CC1(C)S[C@@H]2[C@H](NC(=O)[C@H](N)c3ccccc3)C(=O)N2[C@H]1C(=O)O	inactive	inactive	–

From PubChem BioAssay (NCATS)
